Screen size: about 1,300 compounds; about 30 (2%) were called active. Not shown: some 10% with an inconclusive outcome. Calls follow the shape of the dose curve; as a rule, active = well fitted inhibition curve with a large enough effect; inconclusive = small, poorly fitted or top-dose-only effect; inactive = flat fitted curve, though single readings scatter. The entries come from a sample that favours actives as a whole. Where a call stands in place of a potency, no number is given.
Assay: qHTS for antagonists of the Thyroid Stimulation Hormone Receptor: Hit Validation in HTRF Activity in a Luteinizing Hormone Receptor Cell Line
Conditions: LHR-expressing cell line, cAMP HTRF, antagonist mode; series mostly up to 58 µM
From the text: The thyroid-stimulating hormone receptor (TSHR) is a member of the 7 trans-membrane-spanning receptor (7TMR) family of cell surface receptors. TSHR-mediated hyperthyroidism is important in thyroid pathology. The development of small molecule antagonists of TSHR may lead to therapeutic approaches for TSHR-mediated hyperthyroidism caused by constitutively activating mutations or stimulating auto-antibodies associated with Graves' disease. Graves' disease is the leading cause of hyperthyroidism and is caused by autoantibodies that stimulate TSHR (TsAbs) causing thyroid growth and unregulated overproduction of thyroid hormones and existing treatments have liabilities (agranulocytosis). In addition, TSHRs are known to be expressed in multiple extrathyroidal tissues including bone, brain, kidney, testis, fat and cells of the immune system but the role of the TSHR in these tissues is not clear. Therefore, TSHR antagonists/inverse agonists could be used as probes of extrathyroidal TSHR function. Finally, TSHR inverse agonists, which are a subclass of antagonists that inhibit agonist-independent (or basal or constitutive) TSHR signaling, could be used to inhibit TSH-independent signaling in patients with recurrent or metastatic thyroid cancer who are receiving thyroid hormone to suppress TSH.
In collaboration between scientist from the NCGC and the NIDDK, a miniaturized HTRF high-throughput screen was developed. It's a cell based assay, where an anti cAMP antibody contains a fluorescent cryptate tag (excitation 337 nm; emission 620 nm) and the acceptor is cAMP-d2 (excitation 620 nm; emission 665 nm). When antibody and cAMP-d2 interact and are excited by a 337 nm light, a FRET occurs resulting in emission at 665 nm. The assay is competition between cAMP-d2 and cAMP (from the cell lysate). The homogeneous protocol allows for one step dispense after stimulation that is automation friendly. In order to confirm specificity of the compounds to the TSHR, a confirmatory assay was conducted on a similar family member, the Luteinizing Hormone (LH) receptor, transfected into a HEK 293 cell line, using an orthogonal detection technology to measure cAMP stimulation: antibody-based Homogeneous Time Resolved Fluorescence (HTRF).
NIH Chemical Genomics Center [NCGC]
NIH Molecular Libraries Probe Centers Network [MLPCN]
Assay Provider: Marvin Gershengorn, NIDDK
Homogeneous Time Resolved Fluorescence (HTRF) cAMP Assay. HEK 293 cells stably transfected with a vector containing the LH receptor and maintained under hygromycin selection were obtained from the laboratory of Dr. Marvin Gershengorn. Compounds were assayed using a HTRF cAMP detection kit (Cisbio) on the LH receptor transfected cell line. Briefly, 750 cells were plated in 2.5 ul/well of complete media (DMEM containing 10 % FCS, and 100 uM RO 20-1724) in 1536 well solid bottom white plates and 23 nl/well compound in DMSO solution or controls was added. Following 30 minute incubation at room temperature, 2.5 ul/well of labeled d2 cAMP and 2.5 ul/well of anti-cAMP antibody (both diluted 1:20 in lysis buffer) were added to each well using a flying reagent dispenser (Aurora Discovery, San Diego) . Plates were measured using the Envision plate reader (PerkinElmer, Boston, MA) with excitation at 330 nm and emissions of 615 nm and 660 nm.
For COc1ccc(-[n+]2c(-c3ccccc3)cc(-c3ccc(C)cc3)cc2-c2ccccc2)cc1, the Potency was “inactive”.
In the case of COc1cc2c(cc1/C=C/[N+](=O)[O-])OCO2, the Potency is reported as “inactive”.
For N#CC(C#N)=NNc1ccc(-n2ccc(C(F)(F)F)n2)cc1, the Potency was “inactive”.
For CN(C)CC1Oc2ccccc2OC1(O)c1ccccc1 (stereo not given), the Potency was “inactive”.
For Cc1ccc(C[n+]2c(-c3ccc(C)cc3)cc(-c3ccc(C)cc3)cc2-c2ccc(C)cc2)cc1, the Potency was 37.9 µM (active).
With Cc1ccc(-c2cc(-c3ccccc3)cc(-c3ccccc3)[n+]2-c2ccccc2)cc1 the Potency was 42.6 µM (active).
For COC(=O)C1=C(c2ccc(-c3ccccc3)c(F)c2)C[C@@H]2CC[C@H]1N2C(=O)N1CCOCC1, the Potency was “inactive”.
In the case of COC(=O)C1=C(c2ccc(OC(F)(F)F)cc2)C[C@@H]2CC[C@H]1N2C(=O)N1CCC(C)CC1, the Potency is reported as “inactive”.
With C[C@H]1O[C@@H](OC2CC[C@]3(C=O)[C@H]4CC[C@]5(C)[C@@H](C6=CC(=O)OC6)CC[C@]5(O)[C@@H]4CC[C@]3(O)C2)CC2OC(C)(C)OC21 (stereo not given in full) the Potency was “inactive”.
In the case of OCC[n+]1c2ccccc2nc2ccc(N3CCOCC3)cc21, the Potency is reported as “inactive”.
With COC(=O)C1=C(c2ccc(-c3ccccc3)c(F)c2)C[C@@H]2CC[C@H]1N2C(=O)NCC1CC1 the Potency was “inactive”.
In the case of Oc1ccc(-[n+]2c(-c3ccccc3)cc(-c3ccccc3)cc2-c2ccccc2)cc1, the Potency is reported as 39.8 µM (active).
With CC(=O)c1ccc2c(c1)C1C(Cl)C(Sc3ccccc3[N+](=O)[O-])CC1C(C(=O)O)N2 (stereo not given) the Potency was “inactive”.
With O=C(C1CCN(c2nc3ccc(Br)cc3s2)CC1)N1CCC2(CC1)OCCO2 the Potency was “inactive”.
In the case of C[C@]12CC[C@H]3C(CCC4(O)CC(O)CC[C@]34C=O)C1=CC[C@H]2c1ccc(=O)oc1 (stereo not given in full), the Potency is reported as “inactive”.
Potency is read from the fitted curve at half-maximal effect.
